Laboratory results taken from PubChem BioAssay AID1259343 (VanderVen Lab, College of Veterinary Medicine, Cornell …, 2017).
The whole screen tested about 6,200 compounds, of which about 2,900 (47%) were called active. The set was probably picked from earlier hits. The list shows a part of the results. Unmarked numbers belong to inactive results. Cut-off read from the data, not from the text of the source: active = inhibition above about 50%; inactive = the rest.

Experiment: Mycobacterium tuberculosis growth inhibition, primary screen (AID 1259343)
Details: inhibition: at 10 µM, active compounds read high; outcome: 10 uM

SMILES	inhibition
Cc1ccc(-c2csc3nc[nH]c(=S)c23)cc1C	31.2%
O=C1CC(C(=O)NCc2ccccc2Cl)c2ccc(F)cc2N1 (centres undefined)	87.3% (active)
Cc1cc(N2CCNCC2)nc(-c2cccc(C(F)(F)F)c2)n1	94.4% (active)
O=C(/C=C/c1ccc([N+](=O)[O-])s1)Nc1nnc(C2COc3ccccc3O2)o1 (centres undefined)	101% (active)
CCOc1ccc(N=Cc2cccc([N+](=O)[O-])c2)cc1	96.3% (active)
O=C(Cc1cccs1)Nc1ncc(Cc2ccc(F)c(F)c2)s1	44.8%
O=c1ccc2ccc(O)cc2o1	74% (active)
CN1N=C(c2ccc(F)c(F)c2)CSC1=NCc1ccccc1	18.9%
COC(=O)c1sc(NC(=O)CCCl)c(C(=O)OC)c1C	101% (active)
O=[N+]([O-])c1ccc(Oc2ccc([N+](=O)[O-])cc2)cc1	98.6% (active)
Oc1ccc(-c2nc3cc(Cl)ccc3s2)cc1	36.2%
S=c1[nH]nc(-c2ccccc2)c2ccccc12	70.8% (active)
Cc1cc(S(=O)(=O)Nc2cccc(Br)c2)ccc1Br	39.6%
COc1cc(NC(=O)CNCCN2CCOC2=O)ccc1Cl	55.3% (active)
CCc1cc(-c2n[nH]c(C)c2-c2nc3ccccc3s2)c(O)c(CN2CCN(C)CC2)c1O	10.5%
Cc1cccc(NC(=O)/C=C/C2=C(Cl)c3ccccc3S2(=O)=O)c1C	102% (active)
CN(C)c1ccc(C=Cc2ccc3c4ccccc4ccc3[n+]2-c2ccccc2)cc1	-1.83%
C=CCN=c1scc(-c2ccccc2)n1N=Cc1ccccn1	20.3%
Cc1cc(/C=N\O)c(C)n1-c1ccc(-c2ccccc2)cc1	79.1% (active)
COc1ccc(Cl)cc1C(=O)Nc1cc(C2CC2)nn1-c1nc(C)cc(=O)[nH]1	99.9% (active)
CCOc1coc(C(=O)NCCc2ccc(Cl)cc2)cc1=O	49.6%
CC(NC(=O)c1c(O)nc2sccn2c1=O)c1ccccc1 (centres undefined)	90.9% (active)
CCOC(=O)C(C#N)=Cc1cn(CCC#N)nc1-c1ccc(Br)cc1	-13.1%
Cc1ccc(S(=O)(=O)Nc2nc(-c3ccc(F)c(F)c3)cs2)cc1	80.1% (active)
CCNC(=O)CCC(=O)Nc1ccc(OC2CCCC2)c(F)c1	92.8% (active)
O=C(CCl)Nc1ccc(N2CCCCCC2)cc1	21.1%

SMILES	inhibition
CC(C)(C)c1ccccc1NS(=O)(=O)c1ccc(Cl)s1	23.7%
O=c1c(Cl)c(Nc2ccc3c(c2)CCC3)cnn1-c1ccccc1	21.7%
O=C1OCC(CO)(CO)N=C1NNc1ccc([N+](=O)[O-])cc1	-25.1%
Nc1ccc(N=Nc2ccccc2)c(N)n1	93.8% (active)
COc1cc2c(cc1/C=C/C(=O)N1CCc3ccccc31)OC(C)C2 (centres undefined)	59.3% (active)
CCCc1cc(=O)[nH]c(-n2nc(C)cc2NC(C)=O)n1	99.8% (active)
O=C(c1ccc(Cl)cc1)C1CCCN(Cc2cccc3cnccc23)C1 (centres undefined)	-4.04%
CC(C)C1CC(=NNC(N)=S)C=C2CCCCC21 (centres undefined)	102% (active)
ClC1(Cl)CC1Cn1c(Cc2ccccc2)nc2ccccc21 (centres undefined)	25.7%
Fc1ccc(-c2nnc(-c3ccc4c(c3)OCO4)o2)cc1	70.5% (active)
Brc1ccc(Cc2nnnn2CCn2cccn2)cc1	25.9%
CC(C(=O)Nc1ccc(C23CC4CC(CC(C4)C2)C3)cc1)n1cncn1 (centres undefined)	95.9% (active)
CCOc1nc(NC(C)c2ccccc2)ncc1Br (centres undefined)	28%
CC1=CC(=NNc2nc3ccccc3[nH]2)CC(C)(C)C1	24.5%
Cc1ccn2c(=O)nc(SCc3ccc(C(F)(F)F)cc3)nc2c1	22.7%
FC(F)(F)c1cccc(CSc2ncnc3ccccc23)c1	38.1%
Cc1ccc(-c2noc(CN3CCCc4ccccc43)n2)cc1	101% (active)
Cc1ccc(-n2ncc3c(C)nn(Cc4ccccc4F)c(=O)c32)c(C)c1	37.1%
COC(=O)C1=C(OC)C(=O)OC12C=CC(=O)C=C2	-11.4%
Cc1ccc(Cl)cc1N1CCN(Cc2nc(C3CC3)no2)CC1	-5.02%
CCOC(=O)c1cc([N+](=O)[O-])nn1Cc1ccc(Cl)c(Cl)c1	19.4%
O=C(CCc1nc2ccccc2s1)N1CCN(Cc2ccc(C(F)(F)F)cc2)CC1	88.1% (active)
Brc1ccc(OCc2nnc(-c3cccs3)o2)cc1	42.8%
Cc1ccc(SCC(=O)N2CCN(Cc3ccccc3)C2=O)cc1	20.7%
CNC(=O)c1ccccc1NC(=O)c1ccc(C)c(Br)c1	23.1%
Cc1ccc(C)c(-c2cc(C(=O)NCCC(=O)NCc3ccc(F)cc3)no2)c1	71.3% (active)

SMILES	inhibition
Oc1ccc(C=NNc2ncc(C(F)(F)F)cc2Cl)c(O)c1O	17.8%
CCC/C=C/c1ccc(NC(C)=O)nc1	92.5% (active)
CCOc1ccc(NC(=O)c2ccc(Cl)o2)cc1	17%
O=C(Nc1ccc(Oc2ccccc2F)cc1)C1CCN(Cc2cccc3c2OCO3)CC1	93.3% (active)
Fc1cccc(CNCC2CC(c3ccc(Cl)c(Cl)c3)=NO2)c1 (centres undefined)	57.1% (active)
Cc1cccc(CSc2ncnc3c2nnn3Cc2ccc(F)cc2)c1	15.2%
CC(=O)c1cc(CN2CCC(C(=O)Nc3ccc(Oc4ccccc4)nc3)CC2)cs1	63.2% (active)
Cc1cc(=O)[nH]c(-n2nc(C3CC3)cc2NC(=O)c2c(F)cccc2F)n1	99.2% (active)
Cc1ccc(CNc2ncnc3[nH]ncc23)o1	99.6% (active)
COc1cccc(C(C)N(C)Cc2nc(-c3cccc(Cl)c3)oc2C)c1 (centres undefined)	-0.61%
O=C(Nc1ccccc1)c1cc(C2CCCN(C(=O)C/C=C/c3ccccc3)C2)on1 (centres undefined)	43%
COC(=O)c1ccc(F)c(NS(=O)(=O)c2ccc(Cl)c(C(F)(F)F)c2)c1	41.9%
c1ccc2oc(-c3nnn(CC4CCCCO4)n3)cc2c1 (centres undefined)	91% (active)
O=[N+]([O-])c1ccc(C2CN=C(Nc3ccccc3)O2)cc1 (centres undefined)	74% (active)
O=C1CCC(C(=O)Nc2ccc(Oc3ccccc3)cc2)N1 (centres undefined)	29.5%
O=C(NCC12CC3CC(CC(C3)C1)C2)c1ccccc1	25.9%
O=[N+]([O-])c1ccc(CON=Cc2ccc(OC(F)F)cc2)cc1	55.5% (active)
Cc1ccccc1-c1nnn(Cc2cc(=O)n3c(C)cccc3n2)n1	32.9%
Oc1ccc(-c2nc3c4cnn(-c5ccccc5Cl)c4ncn3n2)cc1	44.1%
Cc1nc(Cl)sc1S(=O)(=O)NCC(C)c1ccccc1 (centres undefined)	24.9%
CCS(=O)(=O)N1CCc2cc(-c3csc(-c4ccc(O)cc4)n3)ccc21	11.5%
CCOc1ccc(Oc2ccc(NC(=O)c3ccc(C)s3)cc2)cc1	44.9%
Cc1ccc(=O)n(CC(=O)Nc2ccc(Sc3ccccc3Cl)cc2)n1	5.63%
N#CC1(NC(=O)c2cnc(-c3ccc4c(c3)OCO4)s2)CCCC1	86.4% (active)
CCCCCNC(=O)N1CC2C3CCC(C3)C21 (centres undefined)	28.6%
CN(Cc1nc2scc(-c3ccco3)c2c(=O)[nH]1)C1CCCCC1	-6.13%

SMILES	inhibition
COc1ccc(C2=NOC(CNCc3cccc(F)c3)C2)cc1 (centres undefined)	76.2% (active)
O=C1C=C2C(=CCOC2O)O1 (centres undefined)	98.2% (active)
CCOC(=O)c1c(C)c(C(=O)NCCC(C)C)c(C)n1Cc1ccccc1	56.4% (active)
Fc1ccc(CSc2ncnc3c2nnn3Cc2ccc(F)cc2)cc1	-6.41%
CCNC(=O)c1cc(N2CCC(c3ccc(OC)cc3)C2)ccn1 (centres undefined)	-14.2%
COc1ccc(N(C)S(=O)(=O)c2ccc(OC)c(N3CCN(C(=O)C4CCC4)CC3)c2)cc1	-12.6%
O=C(c1cccs1)c1coc2ccc(Cl)cc2c1=O	43.6%
C#CCCC(C#N)(C#N)c1ncc(-c2ccc(OC)cc2)cn1	43%
C=CCn1c(=S)[nH]c2sc3c(c2c1=O)CCC(C)C3 (centres undefined)	8.34%
Cc1noc(C)c1CN1CCN2C=C(C(=O)Nc3ccc(-n4cccc4)cc3)OC2=NC1=O	30.7%
O=C(Nc1ccc(Oc2ccccc2F)cc1)C1CCN(C2Cc3ccccc3C2)CC1	91.6% (active)
O=C(c1cc(COc2cncc(Cl)c2)on1)N(CCO)Cc1cccs1	89.6% (active)
O=C(Nc1cccc(/C=C/c2ccccn2)c1)C1CCCC1	97.1% (active)
Oc1c(Cl)cc(Cl)cc1C1=NNC(c2ccccc2F)C1 (centres undefined)	38.9%
CC(C)c1cc(=O)[nH]c(-n2nc(-c3cccs3)cc2NC(=O)c2cccc(F)c2)n1	99.2% (active)
Cn1cc(C=NNc2ccccc2)c2ccccc21	-30.1%
CC1Cc2cc(-c3cc(CC(=O)NCCC4=CCCCC4)no3)ccc2O1 (centres undefined)	73.2% (active)
CSc1ncc(CNCCc2cccc(Cl)c2)c(N2CCCC(C)C2)n1 (centres undefined)	18%
O=C(NN=Cc1ccc(F)cc1)c1cc(C23CC4CC(CC(C4)C2)C3)[nH]n1	10.7%
C=CCSc1nnc(Nc2ccc(Oc3ccccc3)cc2)s1	inactive
COc1cc(C(=O)Nc2cc(C3CC3)nn2-c2nc(C)cc(=O)[nH]2)cc(OC)c1OC	101% (active)
Cc1cc(C(=O)NC(C)Cc2ccc(Br)cc2)on1 (centres undefined)	55.5% (active)
Nc1ccn(-c2ccc(Cl)c(Cl)c2)n1	96.1% (active)
COc1ccc(CCNc2ncnc3[nH]ncc23)cc1	8.19%
CC(C)Oc1cccc(C(=O)C2CCCN(C(=O)/C=C/c3cccs3)C2)c1 (centres undefined)	-2.95%
O=c1[nH]c(NCCO)nc2c1C1(CCCC1)Cc1ccccc1-2	3.77%
